# Data from article PMC4552634, “A New Set of Chemical Starting Points with Plasmodium falciparum Transmission-Blocking Potential for Antimalarial Drug Discovery” (PLoS ONE, 2015).
# Screen size: about 13,000 compounds; about 3,200 (25%) showed an effect of 50% or more. The list shows a part of the results.
# Test system: P. falciparum stage V gametocytes
# Set-up: BacTiter-Glo ATP luminescence viability of purified stage V gametocytes in 384-well plates, per cent inhibition versus DMSO
# Details: 48 h, 5 µM; inhibitor
row,SMILES,% Inhibition [%]
1,c1ccc(-c2[nH]c3ccccc3c2CN2CCC(N3CCCCC3)CC2)nc1 [TCMDC-141636],54.53
2,CCOc1ccc(C(C)NC(=O)c2ccc(OC)c(Br)c2)cc1OCC (centres unmarked) [TCMDC-124876],88.58
3,CC(C)C[C@H](NC(=O)c1ccc(OCCN2CCOCC2)cc1)C(=O)N[C@H](/C=N/N1CCNC1=O)CCc1ccccc1 [TCMDC-136156],19.17
4,Nc1oc2c(CN3CCCCCC3)c(O)ccc2c(=O)c1-c1nc2ccccc2s1 [TCMDC-124554],-27.76
5,O=C([C@H]1CCCCN1c1ccc([N+](=O)[O-])c2ccccc12)N1CCN(c2ncccn2)CC1 [TCMDC-135504],-25.11
6,COc1ccc(CN2CCC(CN3CC4(OC3=O)c3ccccc3-c3ccccc34)C2)c(O)c1 (stereo not drawn) [TCMDC-136069],30.12
7,CCOc1ccc(OCCCON2C(N)=NC(N)=NC2(C)C)cc1 [TCMDC-131735],-0.1444
8,C/C=C1\CN2CC[C@H]1C[C@H]2[C@H](O)c1ccnc2ccc(O)cc12 [TCMDC-138272],3.79
9,O=C(O)C(F)(F)F.c1cncc(CCNCc2ccc(-c3cccc(-c4nc5ccccc5[nH]4)c3)cc2)c1 [TCMDC-132554],4.222
10,CN(C)Cc1ccc(-c2cc3c(-c4ccc(CN(C)C)cc4)ccnc3[nH]2)cc1 [TCMDC-132409],78.19
11,CCNc1cc(C(=O)N[C@@H](Cc2ccccc2)[C@H](O)CNC2(CCC(C)C)CC2)cc(N2CCCCS2(=O)=O)c1 [TCMDC-135245],4.245
12,Cc1cc(C(=O)CN2C(=O)NC(C)(c3ccc4ccccc4c3)C2=O)c(C)n1Cc1ccco1 (centres unmarked) [TCMDC-125044],-21.37
13,COc1cccc(OC)c1CN1CCC(N(C)CCCCCCCCN2CCC(OC(=O)Nc3ccccc3-c3ccccc3)CC2)CC1 [TCMDC-134684],106.8
14,COc1ccc(Nc2nccc(-c3ccc4ccnc(NCCCCN)c4c3)n2)cc1 [TCMDC-136642],94.8
15,CCOCc1cn(CC(=O)c2ccc(-c3ccccc3)cc2)c(C)nc1=N [TCMDC-124243],-19.83
16,COc1cc(Nc2nccc(N3CCC(NC(=O)C4COc5ccccc5O4)C3)n2)cc(OC)c1OC (stereo not drawn) [TCMDC-133625],-0.8923
17,CC(Cc1ccc(C(=O)OC(c2ccccc2)c2ccccc2)cc1)NCC(O)c1ccccc1 (centres unmarked) [TCMDC-131546],37.45
18,O=C(NC1CCCCC1)N(CCCn1ccnc1)Cc1csc(-c2ccc(CNCc3ccccc3)cc2)n1 [TCMDC-141645],7.097
19,COc1ccc(-c2cccc(NC(=O)c3cccc(C#N)c3)c2)cc1CN1CCNCC1 [TCMDC-132620],19.71
20,COc1ccc(-c2cnc3ccc(N4CCCC4)nn23)cc1OC.O=CO [TCMDC-134177],42.14
21,O=C(Nc1ccc(Cl)c(C(F)(F)F)c1)c1ccc(C(=O)Nc2ccc(Cl)c(C(F)(F)F)c2)cc1 [TCMDC-125581],-42.79
22,Nc1nccc2ccc(Oc3ccncc3)cc12 [TCMDC-136517],51.03
23,O=C(Nc1cccc(Cl)c1)c1cc2ccccc2cc1O [TCMDC-124171],9.946
24,COc1ccc(CNC2CCCC2)cc1-c1ccc(S(=O)(=O)NCCN2CCCC2)s1 [TCMDC-132299],107.1
25,Cc1noc(C)c1C(=O)N1CCCC(c2[nH]c3c(C)cccc3c2-c2ccncc2)C1 (centres unmarked) [TCMDC-125361],56.42
26,O=C(Nc1ccc(Cl)cc1Cl)NC1CCN(CCCCCNC(=O)C2CC2c2ccc(Cl)c(Cl)c2)CC1 (centres unmarked) [TCMDC-136257],1.836

row,SMILES,% Inhibition [%]
1,CCCc1cc(=O)[nH]c(-n2nc(C)cc2NC(=O)c2cc3ccccc3o2)n1 [TCMDC-124939],13.85
2,Cn1c(/C=C/C(=O)NC2CCC(CCN3CCc4ccc(C#N)cc4CC3)CC2)cc2ccccc21 (centres unmarked) [TCMDC-139683],-68.7
3,COc1ccc(OC)c(Cc2cnc3nc(N)[nH]c(=O)c3c2C)c1 [TCMDC-138103],16.49
4,Cc1cc(-c2ccc(S(=O)(=O)Nc3cc4c(cc3OC(C)C)CCN(C)CC4)cc2)ccc1Cl [TCMDC-141488],42.37
5,FC(F)(F)COc1c(CNCCCCCCNCc2ccc3ccccc3c2OCC(F)(F)F)ccc2ccccc12 [TCMDC-137833],67.85
6,NC(=O)c1cccc(C(=O)Nc2cccc(-c3ccc(-c4nc5ccc(C(F)(F)F)cc5[nH]4)cc3)c2)c1 [TCMDC-132202],-50.53
7,COc1ccc(-c2ccc(NC(=O)c3cccc(C#N)c3)cc2)cc1CN1CCCC(C(N)=O)C1 (centres unmarked) [TCMDC-132533],78.38
8,N#Cc1ccc2c(c1)CCN(CCC1CCC(NC(=O)/C=C/c3c[nH]c4ccc(F)cc34)CC1)CC2 (centres unmarked) [TCMDC-139667],-9.203
9,Cc1[nH]c(C)c(-c2ccc(C#Cc3ccc(F)cc3F)cc2)c(=O)c1Br [TCMDC-134692],64.24
10,O=C(Nc1cccc(CN2CCN(C(=O)c3cccc(F)c3)CC2)c1)c1ccco1 [TCMDC-136324],35.66
11,Cc1c(C)n(C2CCCCC2)c2ncnc(OC3CCN(CC(=O)N4CCCC4)CC3)c12 [TCMDC-124854],2.854
12,Cc1[nH]c(C)c(-c2ccc(-c3ccc4c(c3)OCO4)nc2)c(=O)c1Br [TCMDC-136161],79.48
13,COc1ccc2nc(N3CCN(C(=O)OC(C)(C)C)CC3)nc(NCCCc3ccccc3)c2c1 [TCMDC-138361],104.5
14,O=C(/C=C/c1ccc(Cl)c(Cl)c1)NCCCCCN1CCC(C(=O)Nc2ccc(F)c(Cl)c2)CC1 [TCMDC-136112],0.5724
15,CN(c1ccc2c(c1)nc(NCc1ccccc1)n2C)c1ccnc(Nc2ccc(CS(C)(=O)=O)cc2)n1 [TCMDC-138740],25.8
16,CC(CC1CCCCC1)NCc1ccccc1OCCC(=O)N1CCCC1C(N)=O (centres unmarked) [TCMDC-140917],-9.137
17,CC(=O)Nc1ccc([N+](=O)[O-])c2c(Br)cccc12 [TCMDC-125386],-53.09
18,CNCCCCCCOc1ccc(CC(C)NCC(O)c2cccc(C(F)(F)F)c2)cc1 (stereo not drawn) [TCMDC-131523],111.6
19,O=C(NCCCN1CCC(NC(=O)c2ccc(-c3cccnc3)cc2)CC1)c1ccc(Cl)c(Cl)c1 [TCMDC-133357],16.57
20,CC(C)Cn1cc2c(ccc3nc(N)nc(N)c32)n1 [TCMDC-137969],-46.77
21,O=C(N[C@@H](Cc1ccccc1)C(=O)NCCN1CCCC1)c1ccc(O)c(-c2ccc(Cl)c(Cl)c2)c1 [TCMDC-140829],26.26
22,Cc1cccc(NC(=O)Nc2cccc(-c3ccc(-c4nc5ccc(C(F)(F)F)cc5[nH]4)cc3)c2)c1 [TCMDC-133305],4.928
23,O=C(Nc1ccsc1)Nc1cccc(-c2cccc(-c3nc4ccc(C(F)(F)F)cc4[nH]3)c2)c1 [TCMDC-133214],-52.37
24,O=C(NCC(CCCN1CCC(c2c[nH]c3ccccc23)CC1)c1ccccc1)Nc1ccc(Cl)c(Cl)c1 (stereo not drawn) [TCMDC-139507],-18.56
25,O=C(NCCCCN1CCN(c2ccc3c(c2)CCC3)CC1)c1ccc(NC(=O)c2ccc(Cl)cc2)cc1 [TCMDC-138512],-2.19
26,N#Cc1ccc(N2CCN(Cc3cccc(-c4cccc(-c5nc6cc(F)ccc6[nH]5)c4)c3)CC2)nc1.O=C(O)C(F)(F)F [TCMDC-133109],-21.69

row,SMILES,% Inhibition [%]
1,Cc1cc(NC(=O)Nc2ccc(Oc3ccccc3)cc2)c2ccccc2n1 [TCMDC-134657],-9.366
2,Cc1cc(NN=Cc2ccc(F)cc2)c2ccc(F)cc2n1 [TCMDC-142039],-75.1
3,CS(=O)(=O)Nc1cccc(-c2cnc3[nH]cc(-c4ccc(C(=O)O)c(F)c4)c3c2)c1 [TCMDC-136221],80.96
4,O=C(NC1CCC(CN2CCC(c3c[nH]c4ccccc34)CC2)CC1)c1csc(-c2ccc(C(F)(F)F)cc2Cl)n1 (centres unmarked) [TCMDC-140352],52.36
5,Clc1ccc(Nc2nc3ccc(Cl)cc3nc2Nc2ccc(Cl)cc2)cc1 [TCMDC-137772],143.7
6,CS(=O)(=O)CCNCc1nc(-c2ccc3ncnc(Nc4ccc(OCc5ccccc5)c(Cl)c4)c3c2)cs1 [TCMDC-138497],-10.86
7,Cc1[nH]nc2cc(Nc3ccnc(Nc4cccc(CN5CCOCC5)c4)n3)ccc12 [TCMDC-138632],3.491
8,O=C(c1ccccc1N=Nc1c(-c2ccccc2)[nH]n(-c2ccccc2)c1=O)N1CCOCC1 [TCMDC-125746],-15.29
9,CC(C)NCc1ccc(-c2cccc(-c3nc4ccc(C(F)(F)F)cc4[nH]3)c2)cc1 [TCMDC-132739],37.23
10,COc1ccc(NC(=O)NC2CCN(c3ccnc4cc(Cl)ccc34)C2)cc1 (stereo not drawn) [TCMDC-133647],-25.5
11,Cc1cc(NC(=O)Nc2ccc3ncccc3c2)c2ccccc2n1 [TCMDC-139829],-30.57
12,CC(C)CNCc1cccc(-c2cccc(CN(CCN(C)C)C(=O)NCCc3ccccc3)c2)c1 [TCMDC-140620],102.4
13,COc1ccc(-c2cccc(NC(=O)c3cccc(Cl)c3)c2)cc1CN1CCN(C)CC1 [TCMDC-132617],28.66
14,COc1ccc(-c2ccc3c(-c4cccc(S(C)(=O)=O)c4)cnc(N)c3c2)cc1 [TCMDC-134494],3.475
15,CCOc1ccc(C=CC(=O)Nc2ccc3nc(N4CCOCC4)cc(C)c3c2)cc1OC [TCMDC-124420],-58.06
16,Cc1ccc2nc(-c3ccc(C=CC(=O)NC4CCN(Cc5ccccc5)CC4)cc3)[nH]c2c1 [TCMDC-140401],2.225
17,NS(=O)(=O)c1cccc(N=Cc2c(O)[nH]c3ccc(S(=O)(=O)Cc4c(Cl)cccc4Cl)cc23)c1 [TCMDC-135947],101.9
18,CC(C)c1nc(N2CCN(C(=S)NCc3ccccc3)CC2)c(C#N)c2c1COC(C)(C)C2 [TCMDC-124093],85.74
19,O=C(NC1CCN(c2ccnc3cc(Cl)ccc23)C1)c1ccc(C(F)(F)F)cc1 (centres unmarked) [TCMDC-133661],38.8
20,C=CCn1c(SCC(=O)Nc2cc(Cl)ccc2Cl)nc2sc(C)cc2c1=O [TCMDC-124996],8.476
21,CC(C)Oc1ccc(N2CCN(CCCCNC(=O)c3ccc(NC(=O)c4ccc(Cl)cc4)cc3)CC2)c(OC(C)C)c1 [TCMDC-138245],-2.12
22,CC(Cc1ccc(OCCN2CCN(c3ccc(Cl)cc3)CC2)cc1)NCC(O)c1cccc(C(F)(F)F)c1 (centres unmarked) [TCMDC-131530],29.05
23,COc1ccc2ncc(F)c([C@H](O)CN3CCC(NCc4cc5c(cn4)OCCO5)CC3)c2c1 [TCMDC-135296],-10.65
24,CSc1ccc2ccccc2c1CCNCCCCNCCc1c(SC)ccc2ccccc12 [TCMDC-137763],109.4
25,CN1CCCC1CCNCc1cccc(-c2cnc(N(C)C3CCCCC3)nc2)c1 (centres unmarked) [TCMDC-133141],75.89
